# Data from PubChem BioAssay (EPA / NIEHS).
# Inconclusive results are not listed. Some structures have more than one record in an assay (separate samples or runs), and their calls can disagree. Activity calls are given as the source filed them. The calls were made as follows, unless noted: active = hit-call score of the fitted dose curve at least 0.9, where 1 is the maximum; inactive = score below 0.9.
# Test system: not listed separately
# Assay: IUF_NPC2-5_cell_number_120hr: Cell Number Assessment at 120 hours in the Leibniz Research Institute for Environmental Medicine (IUF) Neural Progenitor Cell Migration and Differentiation Assay (NPC2-5) (AID 2284308);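 also: count of Hoechst-stained nuclei in migration zone around plated human neural progenitor spheres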
# Details: not given
# Method in brief: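 Hoechst-stained nuclei within the migration area were counted by automated high content imaging after 120 h. Single hNPC spheres differentiated on poly-D-lysine/laminin in DMEM/F12 (3:1) with 1% N2, compound present throughout, DMSO ≤0.1%.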
row,SMILES,outcome
1,CN/C(=N\[N+](=O)[O-])NCc1cnc(Cl)s1,inactive
2,Cc1c(COC(=O)[C@@H]2[C@H](/C=C(\Cl)C(F)(F)F)C2(C)C)cccc1-c1ccccc1,inactive
3,CS(=O)(=O)c1ccc(C(=O)C2C(=O)CCCC2=O)c([N+](=O)[O-])c1,inactive
4,CCOP(=O)(OCC)Oc1nc(Cl)c(Cl)cc1Cl,inactive
5,N#CN=C1SCCN1Cc1ccc(Cl)nc1,inactive
6,CS(=O)(=O)c1cc(C(F)(F)F)ccc1C(=O)c1cnoc1C1CC1,inactive
7,O=C(Nc1ccccc1-c1ccc(Cl)cc1)c1cccnc1Cl,inactive
8,CCNC(=O)NC(=O)C(C#N)=NOC,inactive
9,CO/N=C(/C1=NOCCO1)c1ccccc1Oc1ncnc(Oc2ccccc2Cl)c1F,inactive
10,COC(=O)N(C(=O)N1CO[C@@]2(C(=O)OC)Cc3cc(Cl)ccc3C2=N1)c1ccc(OC(F)(F)F)cc1,inactive
11,CNC(=O)Oc1cccc2ccccc12,inactive
12,CC1(C)C(C=C(Cl)Cl)C1C(=O)OC(C#N)c1cccc(Oc2ccccc2)c1 (stereo unspecified),inactive
13,C=C(C)CN(CC)c1c([N+](=O)[O-])cc(C(F)(F)F)cc1[N+](=O)[O-],inactive
14,CC(C)(C)C(=O)C(Oc1ccc(Cl)cc1)n1cncn1 (stereo unspecified),inactive
15,CCSC(=O)N1CCCCCC1,inactive
16,COP(=S)(OC)SCn1nnc2ccccc2c1=O,inactive

# Test system: not listed separately
# Assay: IUF_NPC2-5_viability_120hr: Viability Assessment at 120 hours in the Leibniz Research Institute for Environmental Medicine (IUF) Neural Progenitor Cell Migration and Differentiation Assay (NPC2-5) (AID 2284312)
# Details: not given
# Method in brief: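 Human fetal neural progenitor spheres (0.3 mm) plated on poly-D-lysine/laminin in N2 differentiation medium, exposed 120 h with half-medium refresh at day 3. Viability by alamar blue resazurin fluorescence; 7 concentrations, DMSO max 0.1%.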
row,SMILES,outcome
1,CN/C(=N\[N+](=O)[O-])NCc1cnc(Cl)s1,inactive
2,Cc1c(COC(=O)[C@@H]2[C@H](/C=C(\Cl)C(F)(F)F)C2(C)C)cccc1-c1ccccc1,inactive
3,CS(=O)(=O)c1ccc(C(=O)C2C(=O)CCCC2=O)c([N+](=O)[O-])c1,inactive
4,CCOP(=O)(OCC)Oc1nc(Cl)c(Cl)cc1Cl,inactive
5,N#CN=C1SCCN1Cc1ccc(Cl)nc1,inactive
6,CS(=O)(=O)c1cc(C(F)(F)F)ccc1C(=O)c1cnoc1C1CC1,inactive
7,O=C(Nc1ccccc1-c1ccc(Cl)cc1)c1cccnc1Cl,inactive
8,CCNC(=O)NC(=O)C(C#N)=NOC,inactive
9,CO/N=C(/C1=NOCCO1)c1ccccc1Oc1ncnc(Oc2ccccc2Cl)c1F,inactive
10,COC(=O)N(C(=O)N1CO[C@@]2(C(=O)OC)Cc3cc(Cl)ccc3C2=N1)c1ccc(OC(F)(F)F)cc1,inactive
11,CNC(=O)Oc1cccc2ccccc12,inactive
12,CC1(C)C(C=C(Cl)Cl)C1C(=O)OC(C#N)c1cccc(Oc2ccccc2)c1 (stereo unspecified),inactive
13,C=C(C)CN(CC)c1c([N+](=O)[O-])cc(C(F)(F)F)cc1[N+](=O)[O-],inactive
14,CC(C)(C)C(=O)C(Oc1ccc(Cl)cc1)n1cncn1 (stereo unspecified),inactive
15,CCSC(=O)N1CCCCCC1,inactive
16,COP(=S)(OC)SCn1nnc2ccccc2c1=O,inactive

# Test system: IYD (gene 389434)
# Assay: CCTE_GLTED_hIYD: CCTE's human Iodotyrosine Deiodinase (xIYD) Inhibition Assay, Great Lakes Toxicology and Ecology Division (GLTED) Lab (AID 2284317; active = hit-call score of the fitted dose curve at least 0.9, where 1 is the maximum;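 also: cell-free human IYD enzyme made in baculovirus insect cells; iodide freed from monoiodotyrosine measured by cerium arsenite color change at 420 nm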)
# Details: not given
# Method in brief: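 Deiodination of MIT by insect-cell-produced human IYD is measured after a 3 h incubation with test chemical. Free iodide passes through a Dowex column and accelerates Sandell-Kolthoff Ce4+ reduction, read at 420 nm; run in triplicate.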
SMILES,outcome,AC50
CCC(C)n1c(=O)[nH]c(C)c(Br)c1=O (stereo unspecified),inactive,
OC(c1ccc(Cl)cc1)(c1ccc(Cl)cc1)C(Cl)(Cl)Cl,,100 µM (active)
CCN(CC)C(=O)C(C)Oc1cccc2ccccc12 (stereo unspecified),inactive,
CC(C)NC(=O)N1CC(=O)N(c2cc(Cl)cc(Cl)c2)C1=O,inactive,
CC(C)Oc1cccc(NC(=O)c2ccccc2C(F)(F)F)c1,inactive,

# Test system: not listed separately
# Assay: CCTE_Mundy_HCI_iCellGluta_NOG_NeuriteLength: CCTE's Neurite Outgrowth Assay in iCellGluta cells for Neurite Length, Mundy Lab (AID 2284318; active = hit-call score of the fitted dose curve at least 0.9, where 1 is the maximum)
# Details: not given
# Method in brief: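 Automated high-content imaging of betaIII-tubulin (Alexa Fluor-488) and Hoechst-stained cells gave neurite length, normalized to the DMSO baseline.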
SMILES,outcome,AC50
CN/C(=N\[N+](=O)[O-])NCc1cnc(Cl)s1,inactive,
Cc1c(COC(=O)[C@@H]2[C@H](/C=C(\Cl)C(F)(F)F)C2(C)C)cccc1-c1ccccc1,,10.8 µM (active)
CS(=O)(=O)c1ccc(C(=O)C2C(=O)CCCC2=O)c([N+](=O)[O-])c1,inactive,
N#CN=C1SCCN1Cc1ccc(Cl)nc1,inactive,
CS(=O)(=O)c1cc(C(F)(F)F)ccc1C(=O)c1cnoc1C1CC1,inactive,
O=C(Nc1ccccc1-c1ccc(Cl)cc1)c1cccnc1Cl,inactive,23.7 µM (active)
CCNC(=O)NC(=O)C(C#N)=NOC,inactive,
CO/N=C(/C1=NOCCO1)c1ccccc1Oc1ncnc(Oc2ccccc2Cl)c1F,,9.92 µM (active)
COC(=O)N(C(=O)N1CO[C@@]2(C(=O)OC)Cc3cc(Cl)ccc3C2=N1)c1ccc(OC(F)(F)F)cc1,inactive,
CNC(=O)Oc1cccc2ccccc12,inactive,
CC1(C)C(C=C(Cl)Cl)C1C(=O)OC(C#N)c1cccc(Oc2ccccc2)c1 (stereo unspecified),inactive,
C=C(C)CN(CC)c1c([N+](=O)[O-])cc(C(F)(F)F)cc1[N+](=O)[O-],,22.1 µM (active)
CC(C)(C)C(=O)C(Oc1ccc(Cl)cc1)n1cncn1 (stereo unspecified),inactive,
CCSC(=O)N1CCCCCC1,inactive,
COP(=S)(OC)SCn1nnc2ccccc2c1=O,,21.9 µM (active)

# Test system: not listed separately
# Assay: CCTE_Deisenroth_5AR_NBTE_donor: CCTE's 5alpha-reductase NanoBRET Target Engagement Assay […], Deisenroth Lab (AID 2284319)
# Details: actives raise or lower the signal
# Method in brief: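 In this secondary endpoint, donor luminescence from SRD5A2-NanoLuc in transfected HEK293T flags artifacts. Test chemical (10 nM - 29.9 uM) is present five hours, tracer the last two; mock-tracer wells run plate-matched; data fitted bidirectionally against DMSO.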
row,SMILES,outcome
1,CC1(C)CCC(=Cc2ccc(Cl)cc2)C1(O)Cn1cncn1 (stereo unspecified),inactive
2,O=C1C2CC=CCC2C(=O)N1SC(Cl)(Cl)Cl (stereo unspecified),inactive
3,Cc1ccc(N=CN(C)C=Nc2ccc(C)cc2C)c(C)c1,inactive
4,COP(=S)(OC)SCn1nnc2ccccc2c1=O,inactive

# Test system: not listed separately
# Assay: CCTE_Deisenroth_5AR_NBTE_acceptor: CCTE's 5alpha-reductase NanoBRET Target Engagement Assay - Autofluorescence Screen, Deisenroth Lab (AID 2284321);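 also: compound fluorescence in the acceptor channel under 460 nm excitation flags autofluorescence artifacts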
# Details: actives raise or lower the signal
# Method in brief: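 Autofluorescence check: ToxCast chemicals, nominal 100 uM, excitation 460 nm, n=3 runs. Acceptor fluorescence endpoint, bidirectional fit relative to DMSO. Parent assay in HEK293T, 5 h post-dose.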
row,SMILES,outcome
1,CC1(C)CCC(=Cc2ccc(Cl)cc2)C1(O)Cn1cncn1 (stereo unspecified),inactive
2,O=C1C2CC=CCC2C(=O)N1SC(Cl)(Cl)Cl (stereo unspecified),inactive
3,Cc1ccc(N=CN(C)C=Nc2ccc(C)cc2C)c(C)c1,inactive
4,COP(=S)(OC)SCn1nnc2ccccc2c1=O,inactive
